Experiments:
[1] = tested on: Vero E6 infected with SARS-CoV-2; assay: morphology score (similarity to uninfected cells); higher = more like uninfected cells; settings: 24 h
[2] = tested on: Vero E6 infected with SARS-CoV-2; assay: SARS-CoV-2 infection rate relative to infected DMSO; higher = more infection, active = 60 or less; settings: 24 h

| Structure (SMILES) | morphology score [1] | SARS-CoV-2 infection rate [2] |
| --- | --- | --- |
| CCn1c(-c2nonc2N)nc2cncc(CNC3CCNCC3)c21 (10 µM) | 0.371 | 106% (inactive) |
| Cc1cc(=O)[nH]c(=S)[nH]1 [methylthiouracil] (10 µM) | 0.0905 | 104% (inactive) |
| NC(=O)Cc1cccc(C(=O)c2ccccc2)c1N [nepafenac] (10 µM) | 0.0605 | 120% (inactive) |
| CC(C)(O)c1coc(S(=O)(=O)NC(=O)Nc2c3c(cc4c2CCC4)CCC3)c1 (10 µM) | 0.0866 | 93.5% (inactive) |
| O=C(O)CCCCC(CCSCc1ccccc1)SCc1ccccc1 (centres undefined) (10 µM) | 0.195 | 104% (inactive) |
| CN1CC[C@@H]2CN3CCc4cccc(c43)[C@@H]2C1 (10 µM) | -0.0541 | 108% (inactive) |
| Cc1cn(C[C@H](N)C(=O)O)c(=O)n(Cc2ccsc2C(=O)O)c1=O (10 µM) | -0.0699 | 96.5% (inactive) |
| Fc1ccc(-n2cc(CCCCN3CCC4(CC3)OCc3ccccc34)c3ccccc32)cc1 [siramesine] (0.833333 µM) | 0.0919 | 94.5% (inactive) |
| Cc1ccc(S(N)(=O)=O)cc1 [para-toluenesulfonamide] (10 µM) | -0.0434 | 106% (inactive) |
| O=C1NC(=O)c2c1c1c3ccccc3[nH]c1c1[nH]c3ccccc3c21 [arcyriaflavin-a] (10 µM) | 0.363 | 106% (inactive) |
| Cc1ccc(/C=N/NC(=O)c2ccccc2Oc2ccccc2)o1 (10 µM) | 0.268 | 82.5% (inactive) |
| COC(=O)C1=C(C)NC(C)=C(C(=O)O[C@H]2CCN(Cc3ccccc3)C2)[C@H]1c1cccc([N+](=O)[O-])c1 [barnidipine] (10 µM) | -0.0592 | 112% (inactive) |

Reference: the supplement of paper PMC13380429
